Test results as given in PubChem BioAssay (NCI).
This is part of a sample that, as a whole, favours compounds with a hit. Of some 79,000 tested, about 15% had one in any assay. Values without a mark were called inactive. Rule as the data show it: active = growth inhibition above about 70%; inactive = the rest.

Assay: NCI Yeast Anticancer Drug Screen. Data for the wt2 strain (AID 169);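 also: 0% = growth of vehicle-treated yeast cultures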
Settings: S. cerevisiae wt2 strain growth inhibition; at 1.2 µM; active compounds read high
Procedure, shortened: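 Yeast cells were exposed to test compounds, and growth inhibition was measured relative to vehicle-treated controls.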

SMILES	growth inhibition
O=P(NC1CCCCC1)(OCc1ccccc1)OCc1ccccc1	1%
COc1oc(C(=O)NC2CCCCC2)c(-c2ccc(Cl)cc2)c1S(=O)(=O)c1ccccc1	-1%
C[Si](C)(C)/C=C/CCNC(C#N)c1ccccc1 (stereo not given)	-9%
CCOc1ccc(NC(=O)C2=C(C)NC(C)=C(C(=O)Nc3ccc(OCC)cc3)C2c2cccc([N+](=O)[O-])c2)cc1	-3%
CN(C)CCOC1(Cc2ccc(F)cc2)CCC(C(C)(C)C)CC1 (stereo not given)	1%
CC1(C)CC(=O)C(/C=N/c2nc(-c3ccccc3)cs2)=C(O)C1	-2%
CC(=O)Nc1ccc2c(c1)Cc1cc(N=C3C=CC(=O)O3)ccc1-2	0%
O=C1C=C(Cl)C(=O)C(c2ccc(Cl)cc2)=C1	-27%
CNCCCNc1c2ccccc2nc2cccc([N+](=O)[O-])c12	2%
CCCCCCCCCCCC(O)S(=O)(=O)O (stereo not given)	-4%
CC(C)OC(=O)c1ccc(CCc2cc(O)c(Br)cc2O)cc1	18%
CCc1cc(O)c(Cl)c(C)c1Cl	-33%
C(=Nc1ccc(-c2cc(-c3ccccc3)nc3ccc4ccccc4c23)cc1)c1ccccc1	-22%
CSc1nc(C)c(CCOC(C)=O)c(N=P(c2ccccc2)(c2ccccc2)c2ccccc2)n1	10%
CS(=O)(=O)SCc1ccc([N+](=O)[O-])cc1	-1%
COC1=C(OC)C(=O)C(Sc2ccc3ccccc3c2)=CC1=O	-35%
COc1nc2c(c(=O)n1C)N=C(c1ccccc1)[C@H](C(CC(=O)c1ccccc1)c1ccccc1)C(c1ccccc1)N2 (stereo not given in full)	-8%
Nc1cc(N)c(N=Nc2cccc3c(S(=O)(=O)O)cccc23)cc1N=Nc1cc([N+](=O)[O-])ccc1O	-14%

SMILES	growth inhibition
Nc1ccc(F)cc1S	4%
Brc1ccccc1-c1ncc(-c2ccccc2)o1	-46%
COc1cc(C2SCC(=O)N2c2ccc(-c3ccc(-n4c(-c5ccccc5)nc5ccccc5c4=O)cc3)cc2)ccc1O (stereo not given)	-2%
Nc1ncnc2c1ncn2C1OC(CO)CC1O (stereo not given)	-7%
COc1cc(CSc2ccc(O)cc2)cc(O)c1O	1%
CCOC(=O)C1N=[N+](c2ccccc2)C(=O)/C1=C\n1c(=S)[nH]c2ccc([N+](=O)[O-])cc21 (stereo not given)	0%
CNC(=O)OCc1c(COC(=O)NC)c2n(c1C)-c1ccc(OC)cc1CCC2	8%
O=C(NNc1ccccc1)c1ccc(Cl)c(Cl)c1	1%
Cc1ccc(CC2(OCCN(C)C)CCC(C(C)(C)C)CC2)cc1 (stereo not given)	-19%
C[C@]12CC[C@H](O)CC1=CC[C@@H]1C2CC[C@]2(C)C(=O)NC(=O)CC12 (stereo not given in full)	-14%
CCCC/C=C/C(C)(C(=O)OCC)C(=O)OCC	-4%
CCc1c(Cl)c(C)cc(O)c1Cl	-35%
CCCC(=O)Oc1ccc(/C=N/NC(N)=S)nc1	-13%
CCc1nc2ccc(NCCN(C)C)c3c(=O)c4ccccc4n1c23	-39%
COc1c(O)c(C=O)c(Br)c(C=O)c1O	-1%
Cc1ccc(Cl)cc1NC(=O)OCCN(C)C(=O)Nc1cc(Cl)ccc1C	-37%
Cc1nc2ccccc2nc1NNc1ccccc1	3%
